An excerpt weighted towards active compounds, which were near 1.1% of everything screened.
CatB mix inh – inhibitors of human cathepsin B in compound mixtures; Purified cathepsin B, AMC dipeptide fluorescence; 0.06% of 62,000 active; inhibition, %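 (ten-compound pools at 5 µM per compound and 50 µM total)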; in the data active = inhibition above about 22%, passing the limit was not always enough;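 also: 0% = enzyme without compound and 100% = no enzyme blank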
Her2 expr inh – Her2 kinase expression inhibition | P04626 | SKBR-3 HER2 protein level, AlphaScreen, 18-24 h; active compounds read low | HER2 level % of control, % at 10 µM | 0.69% of 65,000 active;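 active = HER2 level under 5% of the carrier-only control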;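 also: 100% = DMSO carrier and 0% = 500 nM PU-H71 HSP90 inhibitor; lower value means stronger loss of Her2 protein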
CatB inh – human cathepsin B inhibition | P07858 | purified cathepsin B, fluorogenic substrate, fluorescence | inhibition, %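 (tested at 10 µM)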 | 0.1% of 63,000 active; in the data active = inhibition above about 21%;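 also: 0% = enzyme with no compound and 100% = no enzyme blank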
WNV NS2B-NS3 inh – inhibitors of West Nile virus NS2B-NS3 protease; WNV NS2B-NS3 protease, fluorogenic substrate Ex360/Em465; active compounds read low; z-score (no concentration beside the values); 0.18% of 65,000 active; AID 577; in the data active = z-score below about -3
Target sequence (P06935 1371-1501 limits assumed): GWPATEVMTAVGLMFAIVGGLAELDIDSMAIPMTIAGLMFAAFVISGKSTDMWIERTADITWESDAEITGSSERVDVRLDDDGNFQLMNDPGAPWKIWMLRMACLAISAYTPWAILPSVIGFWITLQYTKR
Target sequence (P06935 1502-1679 limits assumed): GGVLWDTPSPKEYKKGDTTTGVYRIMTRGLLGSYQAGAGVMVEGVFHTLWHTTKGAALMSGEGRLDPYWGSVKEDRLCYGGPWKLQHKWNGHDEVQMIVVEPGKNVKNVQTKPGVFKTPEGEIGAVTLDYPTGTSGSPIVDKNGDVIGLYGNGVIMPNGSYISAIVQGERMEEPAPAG
CatS inh – inhibitors of human cathepsin S; P25774; recombinant cathepsin S, AMC dipeptide fluorescence, pooled mixtures; inhibition, %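 (tested at 5 µM per compound within 10-compound mixtures)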; 0.06% of 62,000 active; AID 501; in the data active = inhibition above about 32%, passing the limit was not always enough;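 also: 0% = enzyme without compound and 100% = blank without enzyme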
Target sequence (P25774 115-331 limits assumed): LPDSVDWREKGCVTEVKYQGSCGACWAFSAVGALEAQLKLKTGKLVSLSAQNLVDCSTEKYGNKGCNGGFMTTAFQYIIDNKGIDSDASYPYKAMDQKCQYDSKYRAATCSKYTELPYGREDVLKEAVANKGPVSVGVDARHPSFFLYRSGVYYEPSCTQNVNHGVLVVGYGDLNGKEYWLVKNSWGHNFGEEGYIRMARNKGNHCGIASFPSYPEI
CatL inh – inhibitors of human cathepsin L. purified cathepsin L, fluorogenic substrate, fluorescence. P07711. AID 460. inhibition, %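 (tested at 10 µM)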. 0.17% of 58,000 active; in the data active = inhibition above about 45%;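 also: 0% = enzyme with no compound and 100% = no enzyme blank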
Starred values were filed as active, the others as inactive.

Screening COc1ccc(S(=O)(=O)NC(CC(=O)N2CCc3ccccc32)c2ccco2)cc1 (stereo not drawn) returned CatB mix inh 0.2, Her2 expr inh 98.8, CatB inh 0.1, WNV NS2B-NS3 inh -0.14, CatS inh 6.1 and CatL inh 49.0*.
For CCCCCn1c(SCC#N)nc2cc(C(=O)NC3CCCCC3)ccc2c1=O the results were CatB mix inh -1.3, Her2 expr inh -19.7*, CatB inh -0.6, WNV NS2B-NS3 inh 0.18, CatS inh 6.9 and CatL inh 18.8.
For CC(C)n1c(-c2cccnc2)nc2cnccc21 the results were CatB mix inh 5.4, Her2 expr inh 76.6, CatB inh 0.0, WNV NS2B-NS3 inh -9.37*, CatS inh 1.0 and CatL inh 0.4.
For N#CCSc1nc2cc(C(=O)N3CCC(C(N)=O)CC3)ccc2c2nc3ccccc3n12 the results were CatB mix inh 7.0, Her2 expr inh -1.2*, CatB inh -3.9, WNV NS2B-NS3 inh -0.12, CatS inh 0.3 and CatL inh 1.2.
`CCOC(=O)CS(=O)(=O)c1ccc2ccccc2c1` gave CatB mix inh 3.0, Her2 expr inh 86.9, CatB inh -3.9, WNV NS2B-NS3 inh -1.41, CatS inh -2.5 and CatL inh -2.2.
`Cn1cnc2c1c(=O)[nH]c(=O)n2C` gave CatB mix inh -6.2, Her2 expr inh -17.8*, CatB inh -3.3, WNV NS2B-NS3 inh 0.91, CatS inh -13.7 and CatL inh 7.9.
COc1ccc(Br)cc1CNC(=O)CCc1nc(-c2ccccc2F)no1 was read as CatB mix inh 3.1, Her2 expr inh 88.1, CatB inh 7.1, WNV NS2B-NS3 inh 2.04, CatS inh 13.7 and CatL inh 5.1.
Screening O=C(COc1ccccc1Cl)OCC(=O)N1CCN(S(=O)(=O)c2ccccc2)CC1 returned CatB mix inh 4.7, Her2 expr inh 111.6, CatB inh 6.0, WNV NS2B-NS3 inh 0.06, CatS inh 0.6 and CatL inh -3.4.
Screening CCCCCn1c(SCC#N)nc2cc(C(=O)NCC3CCCO3)ccc2c1=O (stereo not drawn) returned CatB mix inh 2.4, Her2 expr inh 86.1, CatB inh 0.7, WNV NS2B-NS3 inh -0.26, CatS inh -1.2 and CatL inh 5.5.
For CCOC(=O)C1=C(C)NC(C)=C(C(=O)OC)C1c1cccc(Cl)c1Cl (stereo not drawn) the results were CatB mix inh -7.6, Her2 expr inh 94.4, CatB inh 33.5*, WNV NS2B-NS3 inh -0.15, CatS inh -1.9 and CatL inh 3.1.
Screening CC(C)CC(NC(=O)C(CC(C)C)NC(=O)OC(C)(C)C)C(=O)O (stereo not drawn) returned CatB mix inh 14.5, Her2 expr inh 77.9, CatB inh 0.5, WNV NS2B-NS3 inh -1.59, CatS inh -4.3 and CatL inh -6.5.
For Cn1c(=O)[nH]c(=O)c2c1ncn2CCN1CCOCC1 the results were CatB mix inh 4.5, Her2 expr inh 109.1, CatB inh 3.5, WNV NS2B-NS3 inh 0.19, CatS inh -4.0 and CatL inh 9.9.
CC(=O)Nc1ccc(S(=O)(=O)N2CCN(c3nc(NC4CCCC4)c4ccccc4n3)CC2)cc1 was read as CatB mix inh 3.5, Her2 expr inh -9.2*, CatB inh -2.4, WNV NS2B-NS3 inh -0.11, CatS inh -2.8 and CatL inh -0.4.
OC(Cc1nc2ccccc2[nH]1)c1ccccc1Cl (stereo not drawn) was read as CatB mix inh 3.4, Her2 expr inh 94.7, CatB inh 6.4, WNV NS2B-NS3 inh -0.54, CatS inh -1.2 and CatL inh 1.0.
For Cc1ccc(NCc2nnc(SCC(N)=O)n2CCc2ccccc2)cc1 the results were CatB mix inh 2.2, Her2 expr inh 90.4, CatB inh -2.6, WNV NS2B-NS3 inh -0.51, CatS inh -9.7 and CatL inh 8.0.
O=C(CN(C(=O)CCC(=O)Nc1nccs1)c1ccc2c(c1)OCCO2)NCc1ccco1 was read as CatB mix inh 8.9, Her2 expr inh 76.3, CatB inh 4.6, WNV NS2B-NS3 inh -0.43, CatS inh 16.1 and CatL inh 7.7.
COCC(C)NC(=O)CCS(=O)(=O)c1nc(-c2ccc(OC)cc2)cc(C(F)(F)F)n1 (stereo not drawn) was read as CatB mix inh 6.6, Her2 expr inh -19.6*, CatB inh 0.6, WNV NS2B-NS3 inh -0.01, CatS inh 1.7 and CatL inh 3.7.
Screening CCOC(=O)CS(=O)(=O)c1nc(-c2ccccc2)cc(C(F)(F)F)n1 returned CatB mix inh 2.0, Her2 expr inh -27.2*, CatB inh 4.5, WNV NS2B-NS3 inh -0.33, CatS inh 6.5 and CatL inh 5.7.
For CCOC(=O)CC1=C(C(=O)OCC)C(c2ccc(OC)cc2OC)C(C#N)=C(N)O1 (stereo not drawn) the results were CatB mix inh 2.9, Her2 expr inh -20.0*, CatB inh -3.7, WNV NS2B-NS3 inh 0.45, CatS inh -6.2 and CatL inh -9.9.
`O=C(c1cnc2sccn2c1=O)N1CCc2ccccc2C1` gave CatB mix inh 1.3, Her2 expr inh 147.4, CatB inh 4.6, WNV NS2B-NS3 inh -0.61, CatS inh -4.5 and CatL inh 9.1.
`CCOC(=O)CCS(=O)(=O)c1nc(-c2ccccc2)cc(C(F)(F)F)n1` gave CatB mix inh 0.9, Her2 expr inh -8.7*, CatB inh -2.6, WNV NS2B-NS3 inh -0.57, CatS inh 1.2 and CatL inh 3.1.
`CCN(Cc1ccccc1)C(=O)c1ccccc1C` gave CatB mix inh 2.3, Her2 expr inh 97.0, CatB inh 2.2, WNV NS2B-NS3 inh -3.46*, CatS inh 3.3 and CatL inh 12.4.
CC(C)CCNC(=O)[C@H](CC(C)C)NC(=O)[C@H]1O[C@@H]1C(=O)O was read as CatB mix inh 100.3*, Her2 expr inh 98.5, WNV NS2B-NS3 inh 0.000315 and CatL inh 98.7*.
CCOC(=O)C(C)Sc1nnc2n1C(C)(C)Cc1ccccc1-2 (stereo not drawn) was read as CatB mix inh -0.7, Her2 expr inh 70.2, CatB inh -0.3, WNV NS2B-NS3 inh 0.99, CatS inh 16.8 and CatL inh 5.2.
`COC(=O)C1=C(C)NC(=O)CC1c1cccc(Cl)c1Cl` (stereo not drawn) gave CatB mix inh 2.1, Her2 expr inh 77.2, CatB inh 5.8, WNV NS2B-NS3 inh 1.55 and CatS inh 1.9.
`CC(=O)Nc1ccc(S(=O)(=O)N2CCN(c3cc(C)nc4ccccc34)CC2)cc1` gave CatB mix inh -9.2, Her2 expr inh 89.6, CatB inh 0.8, WNV NS2B-NS3 inh -0.69, CatS inh -3.2 and CatL inh 7.4.
Screening CCCCCCOC(=O)C(C#N)c1nc2ccccc2nc1N1CCN(C)CC1 (stereo not drawn) returned CatB mix inh 6.7, Her2 expr inh -4.8*, CatB inh 4.7, WNV NS2B-NS3 inh -0.62, CatS inh 2.8 and CatL inh 3.1.

Compound activity from PubChem.
